The panel holds about 83,000 compounds, 20% with a hit somewhere; the sample as a whole holds those more often.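 96-well plates, one dose, 48 hours. Percent growth reported; active if below 10.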 Unmarked numbers belong to inactive results. The source made the active and inactive calls.
How the values were obtained:
Assay in all cases: NCI-60 one-dose screen, 48 h (100 = growth as untreated, 0 = no growth, -100 = all killed)
HCT-15 colon = settings: 10 µM unless noted
HT29 colon = settings: 10 µM unless noted
SNB-75 CNS = settings: 10 µM unless noted
SNB-19 CNS = settings: 10 µM unless noted
U251 CNS = settings: 10 µM unless noted
PC-3 prostate = settings: 10 µM unless noted
SK-MEL-5 melanoma = settings: 10 µM unless noted
UACC-62 melanoma = settings: 10 µM unless noted
LOX IMVI melanoma = settings: 10 µM
SK-MEL-28 melanoma = settings: 10 µM unless noted
SK-MEL-2 melanoma = settings: 10 µM unless noted
EKVX NSCLC = settings: 10 µM unless noted
SN12C renal = settings: 10 µM unless noted
UO-31 renal = settings: 10 µM unless noted
TK-10 renal = settings: 10 µM unless noted
ACHN renal = settings: 10 µM unless noted
CAKI-1 renal = settings: 10 µM unless noted
A498 renal = settings: 10 µM unless noted
MOLT-4 leukemia = settings: 10 µM unless noted
CCRF-CEM leukemia = settings: 10 µM unless noted

SMILES | growth (HCT-15 colon) | growth (HT29 colon) | growth (SNB-75 CNS) | growth (SNB-19 CNS) | growth (U251 CNS) | growth (PC-3 prostate) | growth (SK-MEL-5 melanoma) | growth (UACC-62 melanoma) | growth (LOX IMVI melanoma) | growth (SK-MEL-28 melanoma) | growth (SK-MEL-2 melanoma) | growth (EKVX NSCLC) | growth (SN12C renal) | growth (UO-31 renal) | growth (TK-10 renal) | growth (ACHN renal) | growth (CAKI-1 renal) | growth (A498 renal) | growth (MOLT-4 leukemia) | growth (CCRF-CEM leukemia)
C=CCN1CCCC1=O | 104% | 96.3% | 70.2% | 93.1% | 102% | 94.6% | 101% | 86.1% | 108% | 108% | 161% | 96.8% | 94.2% | 101% | 90.2% | 109% | 95.8% | 91% | 93.8% | –
CC(C)(C)NCCC(O)c1cc(C(F)(F)F)nc2c(C(F)(F)F)cccc12 (stereo not drawn) | 79.2% | 66.5% | 78.2% | 87.2% | 54.3% | 55.3% | 81.8% | 74.7% | 1.78% (active) | 117% | 102% | 86.7% | 84.7% | 45.7% | 82.9% | 67.2% | 75.4% | 33.3% | 89.6% | 94.5%
Cn1c(=O)c2[nH]c(CCCCC(=O)O)nc2n(C)c1=O | 107% | 110% | 95.3% | 114% | 106% | 92.4% | 108% | 102% | 99.4% | 118% | 111% | 131% | 104% | 105% | 98.4% | 103% | 106% | – | 102% | 75.6%
CCNCC(C)(C)O | 104% | 109% | 79.4% | 102% | 104% | 91.5% | 97.3% | 102% | 101% | 101% | 107% | 99.6% | 101% | 83.6% | 108% | 110% | 99.1% | – | 99.2% | 106%
CCCCCCCCCc1ccc(OC(C)=O)cc1 | 111% | 102% | 99.4% | 103% | 97.9% | 94.1% | 103% | 107% | 104% | 107% | 101% | 108% | 99.6% | 95.9% | 96.3% | 109% | 103% | 70.1% | 108% | –
COc1cc(C(=O)NC(=S)NCc2ccncc2)cc(OC)c1OC | 95.5% | 89.2% | 92.5% | 106% | 98.7% | 95.9% | 90.3% | 99.3% | 97.7% | 102% | 89.5% | 99.4% | 102% | 77.4% | 103% | 94.2% | 91.4% | – | – | 99.5%
CCOS(=O)(=O)c1ccc([N+](=O)[O-])cc1 | 110% | 94% | 87% | 101% | 99.2% | 97.9% | 102% | 101% | 97.7% | 107% | 102% | 110% | 101% | 88.9% | 95% | 103% | 99% | – | 98.5% | 99.2%
O=C(CCCl)OCCOc1ccccc1 | 105% | 102% | 96.1% | 108% | 99.9% | 95.9% | 108% | 108% | 96.6% | 107% | 104% | 109% | 104% | 88.5% | 100% | 106% | 102% | 89% | 92.1% | –
COc1ccc(C(=O)/C(=N/Nc2ccccc2)c2ccc(OC)cc2)cc1 | 76.1% | 80.5% | 97.1% | 100% | 92.4% | 78.2% | 98.1% | 79.2% | 92.1% | 111% | 96.2% | 91.7% | 91.5% | 71.4% | 112% | 96.1% | 73.9% | – | 85% | 94.1%
NNc1ncnc2c1ncn2C1OC(CO)C(O)C1O (stereo not drawn) | 11.2% | 9.12% (active) | 94.2% | 57.8% | 39.7% | 32.3% | 88.4% | 60.5% | 32.6% | 88.8% | 73.5% | 60.5% | 27.7% | 38.1% | 52.8% | 15.2% | 36.1% | – | 109% | 72%
CC(C)c1ncc([N+](=O)[O-])n1C | 101% | 108% | 116% | 111% | 104% | 102% | 114% | 107% | 108% | 119% | 127% | 126% | 109% | 85.3% | 114% | 102% | 94.4% | – | 104% | 102%
CC(=O)/C(C)=N\OC(=O)Nc1ccccc1 | 103% | 99.4% | 82.7% | 98% | 93% | 97.5% | 99.1% | 107% | 94.6% | 112% | 107% | 95.6% | 107% | 80.8% | 97.5% | 101% | 97.8% | 101% | 90.4% | –
O=C(O)c1c[nH]c2ccccc2c1=O | 110% | 97.6% | 89.9% | 101% | 93.9% | 97.6% | 101% | 101% | 97.2% | 102% | 95.1% | 103% | 103% | 90.6% | 97.7% | 102% | 100% | 127% | 90% | –
CCOC(=O)CNC(=O)Sc1ccc(C(C)(C)C)cc1 | 94.3% | 114% | 75.7% | 103% | 83.5% | 106% | 107% | 91% | 83.9% | 113% | 87.1% | 111% | 93.5% | 64.2% | 96% | 101% | 100% | 119% | 32.5% | –
CCOC(=O)Nc1nccs1 | 104% | 100% | 111% | 111% | 98.9% | 97.7% | 99.5% | 99.7% | 103% | 111% | 111% | 99.4% | 97.8% | 88.1% | 104% | 104% | 103% | 99.9% | 110% | –
CCCCCC(=O)OCCC1CCCCC1 | 107% | 101% | 89.1% | 112% | 96% | 98.7% | 100% | 104% | 98.6% | 105% | 106% | 108% | 97.2% | 92.2% | 99% | 107% | 103% | – | 95.7% | 83.8%
O=C(O)c1ccc(OCc2ccccc2)cc1 | 109% | 100% | 87.8% | 95% | 93.7% | 90.4% | 96.2% | 95.6% | 98.3% | 101% | 101% | 110% | 98.2% | 89.6% | 96.7% | 94.3% | 92.7% | – | 98% | 104%
